# APOBEC3G inh – blocks human APOBEC3G single-stranded DNA deamination; recombinant A3G, ssDNA deamination FAM/TAMRA fluorescence; 330,000 tested, 0.28% active; Q9HC16; inhibition, % at 20 µM;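 active = inhibition of at least 40% at 20 µM, with no more than 30% in the related APOBEC3A deaminase screen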;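 also: plate controls were DMSO wells with A3G for no effect and wells lacking A3G enzyme for full effect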
# Target sequence (Q9HC16 whole entry, looked up): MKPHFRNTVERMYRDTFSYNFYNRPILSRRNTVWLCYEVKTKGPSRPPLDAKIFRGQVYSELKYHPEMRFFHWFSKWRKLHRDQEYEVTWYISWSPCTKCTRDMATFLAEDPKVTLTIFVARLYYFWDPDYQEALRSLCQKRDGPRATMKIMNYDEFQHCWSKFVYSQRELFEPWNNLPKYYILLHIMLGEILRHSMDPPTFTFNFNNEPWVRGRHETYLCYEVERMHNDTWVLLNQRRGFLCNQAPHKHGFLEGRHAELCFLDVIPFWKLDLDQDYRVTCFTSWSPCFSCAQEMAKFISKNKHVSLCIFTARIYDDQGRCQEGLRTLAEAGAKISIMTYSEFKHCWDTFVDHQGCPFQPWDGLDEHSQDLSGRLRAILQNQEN
# NRP1-CendR mod – alters CendR peptide binding to human NRP-1 | O14786 | 360,000 tested, 0.85% active | inhibition, % at 25 µM | FAM-RPARPAR peptide binding to NRP-1, fluorescence polarization;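 active = inhibition or corrected inhibition above about 18%, plus a signal ratio from 0.5 to 1.5, limit read from the data, passing the limit was not always enough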
# APOBEC3A inh – blocks human APOBEC3A ssDNA deamination; 330,000 tested, 0.41% active; AID 493011; inhibition, % at 20 µM; recombinant A3A, FAM/TAMRA ssDNA deamination fluorescence;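 active = at least 40% inhibition at 20 µM here, with at most 30% in a related deaminase screen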;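 also: plate controls were A3A with DMSO for no effect and wells lacking A3A enzyme for full effect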
# Target sequence (P31941 whole entry, looked up): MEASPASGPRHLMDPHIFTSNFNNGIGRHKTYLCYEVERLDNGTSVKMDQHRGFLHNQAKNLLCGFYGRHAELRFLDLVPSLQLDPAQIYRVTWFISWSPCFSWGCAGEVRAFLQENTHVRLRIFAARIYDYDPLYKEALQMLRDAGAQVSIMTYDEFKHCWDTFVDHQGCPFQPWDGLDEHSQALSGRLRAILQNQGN
# ALR inh – inhibitors of human sulfhydryl oxidase ALR | P55789 | purified ALR, DTT oxidation, H2O2 HRP-luminol luminescence | inhibition, % (no concentration beside the values) | 290,000 tested, 3.8% active | AID 485317;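 active = mean replicate inhibition above about 79%, with every replicate also reaching it, limit read from the data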
# M18AAP inhibitor – PfM18AAP enzyme inhibition. 290,000 tested, 1.2% active. recombinant PfM18AAP, H-Glu-NHMec fluorogenic cleavage. inhibition, % at 7.35 µM;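 active = inhibition above the campaign mean inhibition over all tested compounds plus 3 SD, cut at about 28% in these data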;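 also: 0% = plate median of test compound wells and 100% = 2 mM ZnCl2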
# CR mimetic SO – lowers age-related superoxide in aged yeast cells; superoxide response (% of plate mean), % at 10 µM; S. cerevisiae aged cells, superoxide DHE fluorescence; hits give low values; 330,000 tested, 0.18% active;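 active = superoxide response under a set limit, about three screen SD below normal, cut at about 65% in these data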;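 also: yeast aged for seven days with compound at 30 °C before DHE staining; 100% = average MFI of all compound-treated wells on the plate with controls excluded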
# * hit, by the source's call; · = not tested or not shown. Hits are enriched below; roughly 5.2% of the tested compounds scored in any of these assays.
SMILES,APOBEC3G inh,NRP1-CendR mod,APOBEC3A inh,ALR inh,M18AAP inhibitor,CR mimetic SO
OCCOCCn1c(C(CO)Nc2nc(-c3ccc(Cl)cc3)cs2)nc2ccccc21 (stereo not drawn),-6.9,0.8,-4.0,94.6*,·,103.8
Cc1cccc(CSc2nc3[nH]ncc3c(=O)[nH]2)c1,-4.3,2.6,-2.0,2.5,14.1,80.4
Cc1cc(NS(=O)(=O)c2ccc(NC(=O)CN3C(=O)NC(C)(c4ccccc4)C3=O)cc2)nc(C)n1 (stereo not drawn),-1.6,2.9,35.7,-2.6,·,94.3
Cc1ccc(/C=C2\S/C(=N/S(=O)(=O)c3cccs3)NC2=O)cc1,-4.1,-176.1,-1.0,47.3,3.3,99.8
Cc1ccccc1NCc1ccccc1O,-1.2,-11.9,0.0,100.2*,-5.4,101.9
CNC(=O)CSc1nc2[nH]ncc2c(=O)[nH]1,18.7,6.3,-2.3,4.2,30.1*,86.7
Cc1ccc(Cn2c(C3CCCN3c3nc(-c4ccc(F)cc4)cs3)nc3cc(C(=O)NCCCO)ccc32)cc1 (stereo not drawn),-12.2,-1.0,-4.5,14.7,·,104.1
NC(=O)CC(NC(=O)OCc1ccccc1)C(=O)O (stereo not drawn),-5.9,31.0*,-2.4,·,-4.2,87.8
O=C(NCCS(=O)(=O)NCc1ccco1)c1ccccc1,-0.4,-7.9,0.3,-2.9,·,97.4
CC1CCN(C(=O)c2[nH]cnc2C(=O)NCc2ccccc2)CC1,-6.3,20.2,1.1,5.4,·,98.6
Cc1cc(C)c(S(=O)(=O)N(CC(=O)NCc2cccnc2)C2CCCCC2)c(C)c1,-4.0,-0.1,-1.4,-13.6,-1.4,101.2
COc1cc(/C=N/NC(=O)CCc2ccccc2)ccc1O,-2.5,-1.4,0.8,99.0*,-2.2,106.0
Cc1ccc(NC(=O)N2CCC(C(N)=O)CC2)cc1,1.6,2.9,2.5,-5.3,-0.8,94.4
Cc1ccc(CNC(=O)CS(=O)(=O)Cc2nc(-c3ccccc3F)oc2C)cc1,13.1,2.5,1.4,-9.8,0.7,103.1
Cc1cc(C)cc(-n2c(C)cc(/C=N/NC(=O)CSc3ncccn3)c2C)c1,-1.1,2.0,-4.2,-7.8,2.9,96.3
Nc1c(C(=O)N2CCOCC2)sc2nc3c(cc12)CCC3,-6.5,-1.8,-7.2,5.6,1.1,95.0
CCn1c(-c2cc(OC)c(OC)c(OC)c2)n[nH]c1=S,36.4,4.0,-2.8,96.8*,9.8,108.4
O=C(Nc1ccccc1N1CCN(c2ccc(F)cc2)CC1)c1ccccc1,-2.9,3.8,0.1,-2.0,1.9,100.2
CC(C)=NNc1nc(-c2ccc(N3C(=O)CCC3=O)cc2)cs1,-3.0,-21.1,-4.3,98.6*,28.2*,94.5
CCn1ncc(Br)c1C(=O)Nc1ccn(C23CC4CC(CC(C4)C2)C3)n1,-5.5,-5.8,-0.2,-1.8,-5.3,103.5
CC(C)N(C(=O)COC(=O)c1ccc(O)cc1)C(C)C,-6.9,14.0,-2.4,0.2,0.0,105.5
Nc1ccc2nc(-c3ccc(-c4nc5ccc(N)cc5[nH]4)cc3)[nH]c2c1,14.1,·,11.7,98.6*,16.2,88.7
C#Cc1ccc(NC(=O)C2(C)CCN2C(=O)c2ccccc2CCc2ccccc2)cc1 (stereo not drawn),·,-2.9,·,·,·,·
O=C1c2ccccc2C(Nc2ccc(S(=O)(=O)N3CCOCC3)cc2)N1c1cccnc1 (stereo not drawn),1.8,2.6,-1.2,·,-0.6,85.9
COc1ccc(NC2CCCN(C(=O)c3ccc(CSC)o3)C2)cc1OC (stereo not drawn),-4.9,-4.5,-5.4,99.1*,18.2,96.2
SMILES,APOBEC3G inh,NRP1-CendR mod,APOBEC3A inh,ALR inh,M18AAP inhibitor,CR mimetic SO
Fc1ccccc1NC(=S)NCc1ccccc1,0.7,5.9,-3.5,·,3.4,105.8
CCCOc1ccc(C(=O)C(CN2CCCC2)c2ccccc2)cc1 (stereo not drawn),·,-0.5,·,96.0*,4.2,77.7
CC(C)OCCCn1c(=NC(=O)c2ccncc2)c(C#N)cc2c(=O)n3ccccc3nc21,-3.5,-5.0,1.9,97.3*,-2.2,154.5
CC1=CC(=O)C=C(C)C1=NOC(=O)/C=C\c1ccccc1,-5.1,-8.2,-4.0,98.1*,14.3,76.1
COC(=O)[C@H](CC(C)C)NS(=O)(=O)c1ccccc1,-11.6,23.0*,-1.7,-1.6,4.6,99.5
O=C(CN1C(=O)S/C(=C\C=C\c2ccccc2)C1=O)Nc1ccccc1C(=O)O,-9.8,-65.8,-0.4,96.9*,13.3,122.5
CCn1ncc(/C=N/O)c1C,-0.8,1.1,-0.4,-2.7,-4.7,93.5
CC(=O)Oc1cc(O)c2c(=O)c(OC(C)=O)c(-c3ccc(OC(C)=O)c(OC(C)=O)c3)oc2c1,-7.5,-39.3,0.1,82.3*,·,128.1
Cc1occc1C(=O)NC(C)C(C)(C)C (stereo not drawn),-0.2,-11.0,1.0,97.6*,-2.5,89.8
CCc1ccccc1N1C(=O)CC(N2CCc3ccccc32)C1=O (stereo not drawn),2.8,-1.3,0.8,98.8*,1.3,100.5
CNc1oc(/C=C/c2ccccc2)nc1C#N,4.3,9.6,5.9,-0.2,33.9*,94.2
CC1(C)C2([N+](=O)[O-])CN(CCO)CC1([N+](=O)[O-])CN(CCO)C2,-7.4,7.8,-1.0,3.8,-4.5,126.8
CCN(CC)CCNC(=O)/C(=C/c1cn(CC)c2ccccc12)NC(=O)c1cc(OC)c(OC)c(OC)c1,-1.5,9.7,2.8,30.8,-1.1,69.7
CC1(C(=O)NS(=O)(=O)C2CC2)CCCN(C(=O)c2cccc(C(F)(F)F)c2)C1 (stereo not drawn),·,10.7,·,·,·,·
CC(C)CC1(C)NC(=O)N(CC(=O)N2C(C)CCCC2C)C1=O (stereo not drawn),-5.1,-2.8,-2.9,-2.7,·,92.0
CC1(C(=O)O)CCCN(C(=O)c2ccc(F)cc2Cl)C1 (stereo not drawn),·,0.4,·,·,·,·
COc1ccc(-c2nc(CCl)cs2)cc1OC,-2.0,8.7,3.6,99.0*,4.3,91.3
O=C(NC1CC1)c1ccc2sc([C@@H]3O[C@H](CO)[C@H](O)[C@H](O)[C@H]3O)nc2c1,·,-8.8,·,·,·,·
COc1ccc(C2(C(=O)Nc3ccccc3)CCOCC2)cc1,-7.0,6.6,-3.0,-4.8,-11.7,109.7
Cc1cccc(-c2noc(CSc3ccccc3)n2)c1,0.2,30.7*,0.9,-3.7,6.1,108.6
COc1ccc(-c2noc(CN(C)C(=O)c3ccc4c(c3)OCO4)n2)cc1,-8.8,6.9,-1.1,-5.0,-0.2,104.3
CCOc1nc(-c2ccccc2)c2cc(C)ccc2n1,-4.8,20.2*,-2.1,2.9,3.2,117.1
Cc1ccc(S(=O)(=O)N2CCN(CC(=O)N/N=C/c3ccc(C)o3)CC2)cc1,3.0,-1.1,-0.6,0.6,0.5,100.8
CCN(CC)c1ccc(NC(=O)C2CCCN(S(=O)(=O)c3cccnc3)C2)c(C)c1 (stereo not drawn),-6.7,-2.3,0.9,98.8*,28.4*,97.7

# High-throughput results (PubChem)
